# Source: PubChem BioAssay
# Experiment: basal HepG2 mitochondrial membrane potential changes, profiling panel, cell-based, JC-1 fluorescence, 24 h, 100 nL compound (AID 1167); note: test concentration not given here
# Conditions: higher = more signal
row,SMILES,z-score
1,COc1cc(Cc2cc3c(c(-c4ccccc4)n2)[Si](C(C)C)(C(C)C)OC3)cc(OC)c1OC,-0.591
2,COCCOC(=O)N1C(=O)[C@@]2(c3cc(C#CCC(C(=O)OC)C(=O)OC)ccc31)[C@H](C(N)=O)[C@H]1C(=O)O[C@H](c3ccccc3)[C@H](c3ccccc3)N1[C@@H]2c1ccccc1OCCO,0.142
3,C[C@@]1([C@@H](NS(=O)(=O)c2cccc3cccnc23)c2ccc(-c3ccccc3)cc2)C[C@H]1C1CCCCC1,-1.46
4,C=C(C(=O)CC[C@@H](OC(=O)c1ccccc1-c1ccccc1C(=O)O)c1ccc(CO)o1)C(C)C,-1.54
5,CCOC(=O)C1=CCC(c2cccn2C(=O)OC(C)(C)C)N(S(=O)(=O)c2ccc(C)cc2)C1 (centres undefined),2.22
6,O=C1N(Cc2ccccc2)c2ccccc2C[C@@]12N=C(c1ccc(OCCCO)cc1)O[C@H]2c1ccccc1,-0.237
7,Cc1ccc(S[C@]2(C(=O)NC3CC3)CC(=O)N(C3Cc4ccccc4C3)[C@@H]2c2ccc(CO)cc2I)cc1,-0.24
8,CCc1cccc(NC(=O)O[C@H]2[C@H](OC(=O)Nc3ccccc3-c3ccccc3)[C@H](OC(=O)Nc3ccccc3-c3ccccc3)[C@@H](OC)O[C@@H]2CO)c1,-0.812
9,CC(C)C[C@H]1NC(=O)CNC(=O)[C@@]23C(=O)N[C@@H](Cc4ccccc4)C2[C@H](C)[C@@]2(C)O[C@H]2C3/C=C/C/C=C\CNC1=O (some centres undefined),-0.561
10,C=C(/C=C\CNS(=O)(=O)c1ccc(C)cc1)[C@H](O)[C@H]1CCCN1S(=O)(=O)c1ccccc1[N+](=O)[O-],-3.05
11,C[C@]1(C(=O)O)c2ccccc2C(=O)N(Cc2cc(C(F)(F)F)cc(C(F)(F)F)c2)[C@H]1c1ccc(CO)cc1,-0.244
12,COC(=O)C(CC#Cc1ccc2c(c1)[C@]1(C(=O)N2)[C@H](c2ccc(OCCO)cc2)N2[C@H](c3ccccc3)[C@H](c3ccccc3)OC(=O)[C@H]2[C@@H]1C(N)=O)C(=O)OC,-0.68
13,CN1C(=O)C2C=CC(C(O)c3ccc(I)cc3)N(N(c3ccccc3)c3ccccc3)C2C1=O (centres undefined),-0.994
14,COc1ccc([Si](C)(C)[C@@H]2[C@@H](CC(=O)N(CCO)Cc3ccccc3)O[C@]3(C(=O)N(Cc4cccc(I)c4)c4ccccc43)[C@H]2C)cc1,0.198
15,COc1ccc([Si](C)(C)[C@H]2[C@H](CC(=O)N3CCC[C@H]3CO)O[C@@]3(C(=O)N(Cc4cccc(N5CCCCC5=O)c4)c4ccccc43)[C@@H]2C)cc1,2.8
16,O=C1C2C=CC(C(O)C3CCCCC3)N(Nc3ccccc3F)C2C(=O)N1c1ccccc1 (centres undefined),-0.804
17,C=C(COC)/C(=C/C[C@@H](OC(C)=O)c1cccc(OCCO)c1)c1cnc2ccccc2c1,0.902
18,COC(=O)C1=CC(c2ccc(CO)cc2)=CC(C2CC2)N(Cc2cc3c(cc2Br)OCO3)C=C1C(=O)OC (centres undefined),0.733
19,O=C/C=C/c1ccc(-c2ccccc2)cc1,-0.253
20,COc1ccc(C(O)C2C=CC3C(=O)N(C)C(=O)C3N2Nc2ccccc2)cc1 (centres undefined),-1.27
21,COCCOC(=O)N1C(=O)[C@@]2(c3cc(C#CCNC(N)=O)ccc31)[C@H](c1ccccc1OCCO)N1[C@H](c3ccccc3)[C@H](c3ccccc3)OC(=O)[C@H]1[C@@H]2C(=O)N1CCCCCCC1,-1.51
22,CC1C2C(CCCO)=CC(C3C(=O)N(C(N)=O)C(=O)C23)N1Cc1cccc(OC(F)(F)F)c1 (centres undefined),-0.632
23,CCCC=C(CCC)[C@@H](NC(=O)c1ccc(C(=O)OC)cc1)c1ccc(C(=O)OC)cc1,-0.261
24,COc1ccc(C#Cc2ccc3c(c2)[C@]2(C(=O)N3)[C@H](c3ccccc3OCCO)N3[C@H](c4ccccc4)[C@H](c4ccccc4)OC(=O)[C@H]3[C@@H]2C(=O)NC[C@H](O)c2ccccc2)cc1,-1.21
25,C=C(C(=O)CC[C@@H](OC(=O)c1ccccc1-c1ccccc1C(=O)O)c1cccc(OCCO)c1)C(C)C,-1.12
26,C[C@]1(C(=O)NC2CC2)c2ccccc2C(=O)N(Cc2cc(F)cc(C(F)(F)F)c2)[C@H]1c1ccc(CO)cc1,1.2
27,C=C(COC)C(=O)CC[C@H](OC(C)=O)c1ccccc1OCCO,1.61
28,CCOC(=O)C[C@H]1[C@H](OC(=O)Cc2ccc3c(c2)OCO3)[C@@H](NC(=O)CC(C)C)c2cc(OCCCO)ccc2N1C(=O)c1ccc2ccccc2n1,0.218
29,O=C1C[C@@](C(=O)NCC(F)(F)F)(c2ccc([N+](=O)[O-])cc2)[C@@H](c2ccc(CO)cc2I)N1CC12CC3CC(CC(C3)C1)C2,-0.436
